{"source": "paper PMC7819943", "about": "“Rice protein-binding microarrays: a tool to detect cis-acting elements near promoter regions in rice”", "note": "Whole data set: some 39,000 sequences, median “fluorescence intensity (a.u.)” near 4,300, cut for the highest 2% near 39,000. The entries come from a sample that favours the highest values as a whole.", "data": [{"target": "T1, OsSMF1 (Oryza sativa, UniProt Q6ZLB0 1-436)", "T1 sequence": "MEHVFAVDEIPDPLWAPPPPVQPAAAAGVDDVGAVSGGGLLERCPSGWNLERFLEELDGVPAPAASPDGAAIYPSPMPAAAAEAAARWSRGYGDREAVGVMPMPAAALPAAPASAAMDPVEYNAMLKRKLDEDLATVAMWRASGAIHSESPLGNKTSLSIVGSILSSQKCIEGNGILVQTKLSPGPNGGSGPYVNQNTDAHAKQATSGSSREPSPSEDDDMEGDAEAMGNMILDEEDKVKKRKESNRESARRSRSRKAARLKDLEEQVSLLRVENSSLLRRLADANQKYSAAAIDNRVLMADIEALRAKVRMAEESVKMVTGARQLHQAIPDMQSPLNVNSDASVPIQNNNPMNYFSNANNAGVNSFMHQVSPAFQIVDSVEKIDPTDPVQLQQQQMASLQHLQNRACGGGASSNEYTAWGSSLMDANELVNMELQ", "assay": "protein-binding microarray (RPBM); PBS, 2% BSA, 51.3 ng/ul salmon testes DNA, 50 uM zinc acetate, 200 nM TF, 25 C, 1 h; high values mean tight binding", "conditions": "protein: recombinant; tags: N-terminal polyhistidine and DsRed monomer fusion (pET32a); chain copies: 2; label: CyDye5-dUTP incorporated in the synthesized complementary strand; 3' TTTTT single-stranded linker to array surface; dsDNA, one strand shown", "how_it_was_run": "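Transcription factors were made in E. coli BL21-CodonPlus as N-terminal fusions to a polyhistidine tag and DsRed, then purified on Ni–NTA. After primer extension with Cy5-dUTP and blocking with 2% BSA, a custom Agilent array was exposed for 1 h at 25 °C to 200 nM protein in PBS, 2% BSA, salmon testes DNA and 50 µM zinc acetate. Washed arrays were scanned on an Axon 4000B, and the binding signal is per-feature fluorescence intensity in arbitrary units.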", "values": [{"sequence": "GTTAATCTCAATAAAATACTTAGCTCCATAAATAATTTTGCGGAGTCACCTAGTGCAG", "binding signal": "36700 fluorescence intensity (a.u.)"}, {"sequence": "AAGCGCGCGCCTCGCCACCTCACCCGAAGAAATTCCCCACCGGAGTCACCTAGTGCAG", "binding signal": "4140 fluorescence intensity (a.u.)"}, {"sequence": "TTTTGGTCATTTTACCATATGACTTTGTTTTGGTAATTTGCGGAGTCACCTAGTGCAG", "binding signal": "3210 fluorescence intensity (a.u.)"}, {"sequence": "TGAGTGAATACACAGTACTATGACGACGATAAGGTTGGGGCGGAGTCACCTAGTGCAG", "binding signal": "32700 fluorescence intensity (a.u.)"}, {"sequence": "CCATTGATTGATTATCAGTGGGCGTAATCATCAGTCTAAACGGAGTCACCTAGTGCAG", "binding signal": "42100 fluorescence intensity (a.u.)"}, {"sequence": "TTCTCTTCCAAAGGAAATGTATAAATCCACCATTAACTTTCGGAGTCACCTAGTGCAG", "binding signal": "19900 fluorescence intensity (a.u.)"}, {"sequence": "GTTGACCGTCTACGTGGCATTCCACGTAGGCAGCTCATTTCGGAGTCACCTAGTGCAG", "binding signal": "16600 fluorescence intensity (a.u.)"}, {"sequence": "CGGTGATCCCATACTTGGCACGTACACGTGCCCTCTTGATCGGAGTCACCTAGTGCAG", "binding signal": "6030 fluorescence intensity (a.u.)"}, {"sequence": "CTAAAACCACATATAAGGAGTGTCCTGTAGCAAAATTTCCCGGAGTCACCTAGTGCAG", "binding signal": "4200 fluorescence intensity (a.u.)"}, {"sequence": "GGAAGCGGCTGCTGACAATGGGGATTAGATAGGCTAAGGGCGGAGTCACCTAGTGCAG", "binding signal": "3700 fluorescence intensity (a.u.)"}, {"sequence": "GTTGGGGCGCCTCTGGGGCTGTCCACGTCGGATAGCTACACGGAGTCACCTAGTGCAG", "binding signal": "20700 fluorescence intensity (a.u.)"}, {"sequence": "TTTTAAGGGGCAAATCTTACCAACTTTTACTAGCGTGTCACGGAGTCACCTAGTGCAG", "binding signal": "3680 fluorescence intensity (a.u.)"}, {"sequence": "TCCCGAAACCCGACACGCGGCACCGATCGATCGATCGATCCGGAGTCACCTAGTGCAG", "binding signal": "3240 fluorescence intensity (a.u.)"}, {"sequence": "GATGTGACGTGATGTGATGGAAAGTTGGGAGTTGGGGAAACGGAGTCACCTAGTGCAG", "binding signal": "6040 fluorescence intensity (a.u.)"}, {"sequence": "GTGCGTTGTGTGGTTGGTTGGTCAGTGTCTGGGTGGTCACCGGAGTCACCTAGTGCAG", "binding signal": "26000 fluorescence intensity (a.u.)"}, {"sequence": "TTTTACATGATTGGATGACAAAGCCTATTTCGTTTTGTTGCGGAGTCACCTAGTGCAG", "binding signal": "5400 fluorescence intensity (a.u.)"}, {"sequence": "GAGATGTCTGAACAAACAGATGGACGTGTAATGTTGTGGACGGAGTCACCTAGTGCAG", "binding signal": "3400 fluorescence intensity (a.u.)"}, {"sequence": "ATGCTAGAAAGTCTTATAACCTGAAACGGAGGTAGTAGGACGGAGTCACCTAGTGCAG", "binding signal": "65000 fluorescence intensity (a.u.)"}, {"sequence": "GCATGCATTGCCTCTTGCTCGCCTACGTGGTAATGAAAACCGGAGTCACCTAGTGCAG", "binding signal": "6560 fluorescence intensity (a.u.)"}, {"sequence": "AGCTAGTACCTCACATGCATTCATCTTGCTTGCAATCCGTCGGAGTCACCTAGTGCAG", "binding signal": "45100 fluorescence intensity (a.u.)"}, {"sequence": "TCAAAGGGTTTCATAAATTTTATGTATATTTTACAAGATTCGGAGTCACCTAGTGCAG", "binding signal": "5540 fluorescence intensity (a.u.)"}, {"sequence": "GGAAGGCGACGCGTTACTGTGCACGATGCGGACCTCGAAACGGAGTCACCTAGTGCAG", "binding signal": "60400 fluorescence intensity (a.u.)"}, {"sequence": "GAAATGCCAAGTGTGAGAAGATGACGCACCCAAATGCAACCGGAGTCACCTAGTGCAG", "binding signal": "5640 fluorescence intensity (a.u.)"}]}]}
